Measured values reported in PubChem BioAssay (NCI).
About 83,000 compounds went through this panel and 20% of them were active in at least one assay; those are over-represented in the sample as a whole.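 Each cell line was grown in a 96-well plate and treated with one concentration of compound for 48 hours. Values below 10 were considered active.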 Activity calls are given as the source filed them.

test system: MDA-MB-468 breast; assay: NCI-60 one-dose screen, 48 h (100 = growth as untreated, 0 = no growth, -100 = all killed); settings: 10 µM unless noted

Compound	growth
COc1ccc2c(c1)c(=O)oc1c(C)c(OCC(C)=O)ccc12	88.5% (inactive)
CCN(CC)c1ccc(N=Nc2cc(Cl)ccc2Cl)c(NC(=O)CCC(=O)O)c1	107% (inactive)
O=C(Cc1ccc(-c2ccc(OCCN3CCOCC3)cc2)cn1)NCc1ccccc1	-17% (active)
O=C(O)C(CCc1ccccc1)NCc1ccccc1 (stereo not given)	108% (inactive)
COc1nc2c(cc1S(=O)(=O)c1ccccc1)CCc1c-2cnn1Cc1ccccc1	45.7% (inactive)
COc1cc2c(c(OC)c1OC)C(=O)CC(c1cccc(C(=O)Nc3ccccc3Br)c1)O2 (stereo not given)	79.1% (inactive)
CC(=O)c1cc(O)c2ccccc2c1O	63.9% (inactive)
CCOC(=O)C(O)C(O)(c1ccccc1)c1ccccc1 (stereo not given)	115% (inactive)
NCCSSC/C=C\CSSCCN	94.6% (inactive)
COc1c(N2CC3CCCNC3C2)c(F)cc2c(=O)c(C(=O)N/N=C/c3ccc4c(c3)OCO4)cn(C3CC3)c12 (stereo not given)	63.1% (inactive)
O=C(/C=C/c1cccs1)Nc1ncc(Cc2ccccc2F)s1	-13.8% (active)
Cc1cccc(/C=C/c2nn3c(-c4ccco4)nnc3s2)c1	93.9% (inactive)
O=S(=O)(c1ccc(NCSc2nc3ccccc3s2)cc1)c1ccc(NCSc2nc3ccccc3s2)cc1	95.8% (inactive)
C/C(=C(/c1ccccc1)c1ccc(N2C(=O)c3cccc4c(NCc5ccccc5)ccc(c34)C2=O)cc1)c1ccccc1	116% (inactive)
Cc1ccc2c(n1)C(=O)C(Br)=C(CC(C)C)C2=O	91.1% (inactive)
COc1cc(/C=N/Nc2ccnc3cc(Cl)ccc23)cc(OC)c1O	-72.1% (active)
COc1ccc(/C=C2\C=C(c3ccccc3)N(CCc3ccccc3)C2=O)cc1OC	44% (inactive)
CC(C(=O)O)N1C(N)=NNC1c1ccccc1O (stereo not given)	104% (inactive)
COc1ccccc1C(=O)Nc1cccc2c1C(=O)C(=O)C=C2	103% (inactive)
COc1ccc(/C=C/c2nc(Nc3ccc(S(=O)(=O)Nc4nc(C)cc(C)n4)cc3)c3ccccc3n2)cc1	24% (inactive)

Compound	growth
CCOC(=O)c1c(-c2cc(OC)c(OC)c(OC)c2)csc1N	50% (inactive)
O=C1C(=O)c2c(nc3ccc(C(F)(F)F)cn23)-c2ccccc21	-65.9% (active)
COC(=O)/C=C1\S/C(=N\Nc2ccc([N+](=O)[O-])cc2[N+](=O)[O-])N(C2CCCCC2)C1=O	45.1% (inactive)
O=C1C[C@@H]2/C(=C(O)\C=C\c3ccccc3)C(=O)C=C[C@@H]2O1	-76.9% (active)
CC1SC(c2c(Cl)cccc2Cl)N(NC(=O)c2[nH]c3ccc(F)cc3c2-c2ccccc2)C1=O (stereo not given)	66.8% (inactive)
CC(C)=NNc1ccc([N+](=O)[O-])cc1[N+](=O)[O-]	96% (inactive)
CCc1ccc(CCCC(=O)O)cc1	107% (inactive)
Clc1ccc2c(c1)C(N1CCNCC1)=Nc1ccccc1O2	-48.3% (active)
CC1(C)CC([P+](c2ccccc2)(c2ccccc2)c2ccccc2)=NN1	-12.9% (active)
O=C(NNc1nccc(Nc2ccc(S(=O)(=O)Nc3ccncc3)cc2)n1)c1ccccc1	116% (inactive)
O=C1CC[C@@H]2CCCC[C@@H]2C1	125% (inactive)
CC[C@@H](C)/C=C(C)/C=C/C(=O)c1c(O)c(-c2ccc(OC(=O)[C@@]34CC[C@@](C)(C(=O)O3)C4(C)C)cc2)cn(O)c1=O	-4.05% (active)
Cc1cccc(NC(=O)CSc2nc3ccccc3[nH]2)c1	104% (inactive)
COC(C(=O)[C@@H](O)[C@@H](C)O)[C@@H]1Cc2cc3cc(O[C@H]4C[C@@H](O[C@H]5C[C@@H](O)[C@H](O)C(C)O5)[C@H](O)C(C)O4)cc(O)c3c(O)c2C(=O)[C@H]1O[C@H]1C[C@@H](O[C@H]2C[C@@H](O[C@H]3C[C@@H](OC)[C@H](O)C(C)O3)[C@@H](O)C(C)O2)[C@H](O)C(C)O1 (stereo not given in full)	59.3% (inactive)
C#CC[C@H](N)C(=O)O	101% [20 µM] (inactive)
CC1=C(C)C(=O)C(Nc2cccc(C(F)(F)F)c2)=C(Cl)C1=O	-65.6% (active)
COc1cc2c(cc1OC(C)=O)C(=O)CCCC2	76.8% (inactive)
CCOC(=O)c1cc(C(=O)c2ccc(O)c(O)c2)n2ccc(-c3ccn4c(C(=O)c5ccc(O)c(O)c5)cc(C(=O)OCC)c4c3)cc12	112% (inactive)
Cc1ccc(C(C)C)cc1NC(=O)Nc1ccc([N+](=O)[O-])cc1	4.03% (active)
Cc1cc(CC(C)CC(C)(C)C)n(O)c(=O)c1 (stereo not given) (tested in a mixture with another compound)	-7.41% (active)
